# Test results from PubChem BioAssay AID2551 (National Center for Advancing Translational Sciences (NCATS), 2010).
# In all, about 310,000 compounds went through this assay and about 17,000 (5.5%) were called active. A call without a number means that no potency is given here. Inconclusive results (about 11%) are left out. Many of the other results were omitted from the sample, so actives are more common in it than they were. Unmarked numbers belong to inactive results. Calls come from the whole dose curve; as a rule, active = well fitted inhibition curve with a large enough effect; inconclusive = small, poorly fitted or top-dose-only effect, or effect the other way; inactive = no such curve, though single readings can be large or run the other way.
# Target: Nuclear receptor ROR-gamma (Mus musculus) (UniProt P51450)
# Sequence (P51450 whole entry, looked up): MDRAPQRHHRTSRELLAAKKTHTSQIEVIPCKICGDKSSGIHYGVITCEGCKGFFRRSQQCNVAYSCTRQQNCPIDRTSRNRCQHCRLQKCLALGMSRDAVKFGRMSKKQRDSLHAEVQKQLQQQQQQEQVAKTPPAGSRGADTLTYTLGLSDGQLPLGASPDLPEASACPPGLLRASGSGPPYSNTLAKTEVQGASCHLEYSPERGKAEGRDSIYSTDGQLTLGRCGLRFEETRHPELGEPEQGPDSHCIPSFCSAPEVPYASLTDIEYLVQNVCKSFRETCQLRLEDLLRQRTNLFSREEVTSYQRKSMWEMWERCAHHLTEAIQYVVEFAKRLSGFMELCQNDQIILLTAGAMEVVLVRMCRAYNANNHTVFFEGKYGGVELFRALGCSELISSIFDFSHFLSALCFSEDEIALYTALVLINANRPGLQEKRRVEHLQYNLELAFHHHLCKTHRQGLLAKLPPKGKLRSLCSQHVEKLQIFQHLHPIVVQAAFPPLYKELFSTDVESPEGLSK
# Assay: qHTS for inhibitors of ROR gamma transcriptional activity; note: nearly all actives have a fitted effect of over 60% in size
# Conditions: Drosophila S2 Gal4-RORgamma UAS-luciferase reporter, 20 h; series mostly up to 53.6 µM
# Procedure, shortened: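 ROR gamma transcriptional activity was tracked as Gal4-UAS luciferase output in stably transfected Drosophila Schneider cells, with compound added 1 hr before 700 uM copper sulfate induction and a 20 hr ambient-temperature incubation.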
# Potency is the fitted concentration of half-maximal effect.
SMILES,Potency,"activity change, negative = inhibition"
O=C(CNC(=O)c1ccccc1)NCC(=O)OCc1ccc(Cl)cc1,inactive,
C/C(=N\NC(=O)c1ccoc1C)c1ccccc1O,0.158 µM (active),
COc1ccc(C(=O)Nc2ccc(NC(=O)C(C)C)nc2)cc1,inactive,
CC1(c2ccc(Cl)cc2)NC(=O)N(CC(=O)c2ccc3c(c2)OCO3)C1=O (stereo not drawn),inactive,
COc1ccc(C(=O)O/N=C(\N)c2ccccn2)cc1[N+](=O)[O-],,-42.4% [at 1.91 µM]
O=c1[nH]c(-c2cccs2)nc2ccccc12,inactive,
O=C(NCCOc1cccnc1)c1ccc(OC2CCN(Cc3ccccn3)CC2)cc1,inactive,
CCn1c(Cc2ccccc2)nnc1SCc1nc2ccccc2c(=O)[nH]1,inactive,
CCN1CCN(c2sc(S(C)(=O)=O)nc2S(=O)(=O)c2ccc(Cl)cc2)CC1,inactive,
COc1cccc(/C=N/Nc2ncc(C(F)(F)F)cc2Cl)c1O,1.26 µM (active),
CC1CCN(C(=O)/C(=C\c2ccccc2F)NC(=O)c2ccccc2)CC1,inactive,
C=CCNC(=O)c1ccc2c3n(nc2c1)-c1ccc(C)cc1CO3,7.08 µM (active),
O=C1N=C(N2CCCC2)S/C1=C\c1cccc(Br)c1,inactive,
Cc1ccc(S(=O)(=O)Nc2ccc3ncccc3c2)cc1,inactive,
COc1ccc(CC(=O)Nc2nc3n(n2)C(c2ccccc2)CC(=O)N3)cc1OC (stereo not drawn),inactive,
COc1cc(NC(=S)NCc2ccc(S(N)(=O)=O)cc2)cc(OC)c1,inactive,
Cc1ccc(CN(Cc2cccnc2)C(=S)Nc2cccc(Cl)c2C)cc1,3.98 µM (active),
COc1cc2c(cc1OC)CN(C(=O)c1cc(S(=O)(=O)N3CCCCC3)ccc1Cl)CC2,inactive,
Cc1ccnc(Nc2nc3ccccc3s2)n1,inactive,
O=C(O)c1ccccc1-c1ccccc1C(=O)Nc1ccccc1Br,inactive,
Cc1ccc(NC(=O)CSc2cccc3cccnc23)c(C)c1,10 µM (active),
OC(COc1ccc(F)cc1Cl)CN1CCc2ccccc2C1 (stereo not drawn),inactive,

SMILES,Potency,"activity change, negative = inhibition"
Cc1cccc(C(=O)N2CCC(c3nc4ccccc4s3)CC2)c1,inactive,
C=CCc1c(C)nc2cc(-c3ccccc3)[nH]n2c1=O,inactive,
Cc1cc(C)cc(NC(=O)C2CCCN(S(=O)(=O)c3ccc4[nH]c(=O)ccc4c3)C2)c1 (stereo not drawn),inactive,
CN(C)CCN(C(=O)C1=COCCO1)c1nc2ccc(Cl)cc2s1,inactive,
COc1cccc2sc(NNC(=O)c3nc4ccccc4s3)nc12,3.55 µM (active),
COc1ccc2nc(Nc3nc4ccc(NC(C)=O)cc4s3)sc2c1,2.82 µM (active),
COc1ccccc1-n1cn[nH]c1=S,inactive,
O=C(CN(c1cc(C(F)(F)F)ccc1Cl)S(=O)(=O)c1ccccc1)NCc1cccnc1,inactive,
Cc1cnc(NC(=O)c2ccccn2)s1,0.794 µM (active),
COc1ccc(-c2cc(C(F)(F)F)nc(SCC(=O)Nc3ccc4c(c3)OCO4)n2)cc1OC,inactive,
COc1ccc(CNc2cc(C)cc(C)c2)cc1OC,inactive,
CCc1ccc(N(CC(=O)NCc2cccnc2)S(=O)(=O)c2ccccc2)cc1,14.1 µM (active),
CC(C)CC(=O)Nc1ccc(Cc2ccncc2)cc1,inactive,
O=C(Nc1nnc(C2=COCCO2)o1)c1ccc([N+](=O)[O-])s1,2.82 µM (active),
O=C(NCC(=O)N1CCN(c2ccccc2F)CC1)c1cccs1,inactive,
CCOC(=O)c1ccc(NC(=O)C2CC(=O)Nc3nc4ccccc4n32)cc1 (stereo not drawn),inactive,
COc1ccc(N)c(OC)c1,inactive,
CCOc1ccc2nc(NC(=O)CSc3nc4c(c(=O)n(C)c(=O)n4C)n3CC)sc2c1,inactive,
CC(C)n1c(=S)[nH]c2cc(C(F)(F)F)ccc21,0.891 µM (active),
CS(=O)(=O)Nc1ccccc1N=C(c1ccccc1)c1ccccc1,,-31.1% [at 1.91 µM]
COc1ccc(CCN(C)C(=O)C23CC4CC(CC(Cl)(C4)C2)C3)cc1OC,inactive,
CCn1nc(C)c(CNC(=O)C2CCC(=O)N(Cc3cccc(F)c3)C2)c1C (stereo not drawn),inactive,

SMILES,Potency,"activity change, negative = inhibition"
O=C(CC(=O)N/N=C\c1ccc(F)cc1)NCCc1ccccc1,inactive,
COc1ccccc1NC(=O)[C@H](COCc1ccccc1)NC(=O)OC(C)(C)C,inactive,
Cc1cc(C(=O)NCCc2ccc(Cl)cc2)c(C)o1,inactive,
COCCN(CCOC)C(=S)Nc1ccccc1Cl,inactive,
CC(=O)Nc1ccc(NC(=O)CSc2nnnn2-c2ccccc2F)cc1,inactive,
CCC(C)(C)NC(=O)CN(C(=O)CCC(=O)Nc1nccs1)c1ccc2c(c1)OCO2,inactive,
O=c1[nH]c2ccc(S(=O)(=O)N3CCCC3)cc2[nH]1,inactive,
CCN(CC)CCCNC(=O)c1cc2c(=O)[nH]c3ccc(C)cc3c2s1,inactive,
COc1cccc(/C=C2\Sc3ccc(C(=O)NCC4CCCO4)cc3N(C)C2=O)c1 (stereo not drawn),inactive,
C=CCOc1cccc(C2NC(=O)c3ccccc3O2)c1 (stereo not drawn),inactive,
CCNS(=O)(=O)c1ccc(CCC(=O)N2CCN(c3ccc(OC)cc3)CC2)cc1,inactive,
COc1cc(/C=N/NC(=S)Nc2cccnc2)cc(OC)c1O,6.31 µM (active),
COc1ccc(-c2cc(C(=O)NCc3ccco3)no2)cc1OC,inactive,
COc1cccc(C(=O)N/N=C(\C)c2cccc(NC(=O)c3ccc(F)cc3)c2)c1OC,inactive,
CCN(C(=O)c1cc([N+](=O)[O-])ccc1NCc1cccnc1)c1ccccc1,,11.5% [at 1.91 µM]
Cc1ccc(Oc2ccc3c(c2)C(=O)N(c2cccc4cccnc24)C3=O)cc1,inactive,
CCOC(=O)N1CCN(Cc2nc3cc(NC(C)=O)ccc3n2C)CC1,inactive,
Cc1cc(C)nc(N/N=C/c2ccc([N+](=O)[O-])o2)n1,inactive,
C/C(=N\NC(=O)Cc1ccccc1[N+](=O)[O-])c1cccnc1,inactive,
CN(C)CCOC1c2ccccc2-c2ccccc21,inactive,
CN(C)CCNC(=O)c1[nH]nc2c1CCc1ccccc1-2,inactive,
CCOC(=O)CNc1nc(Cl)nc(Nc2ccc(OC)cc2OC)n1,inactive,

SMILES,Potency,"activity change, negative = inhibition"
Cc1cc(C)c(OCC(=O)N(Cc2cccs2)C2CCS(=O)(=O)C2)c(C)c1 (stereo not drawn),inactive,
Cc1[nH]c(C)c(S(=O)(=O)N2CCN(c3cccc(C(F)(F)F)c3)CC2)c1C(=O)N1CCCCC1,inactive,
O=S(=O)(NCCc1ccc(Cl)cc1)c1cccs1,inactive,
S=c1[nH]c(-c2cccs2)cn1-c1ccccc1,5.01 µM (active),
CCOCCCN1C(=O)C2C(C(=O)Nc3ccc(OCC)cc3)C3C=CC2(O3)C1C(=O)NC1CCCCC1 (stereo not drawn),inactive,
Nc1nnnn1/N=C/c1cccc(Br)c1,inactive,
Cc1cccc(NC(=O)Nc2ccc(OCc3ccccc3)cc2)n1,inactive,
CCN1C(=NCc2ccc(OC)cc2)N[C@@H](CCc2ccccc2)[C@H](C(=O)NCc2ccc(OC)cc2)[C@H]1C,inactive,
CCC(C(=O)OC)n1cnc2scc(-c3ccc(C)cc3)c2c1=O (stereo not drawn),inactive,
Cc1nn2c(NCCN(C)C)c3c(nc2c1-c1ccccc1)CCC3,0.141 µM (active),
COc1cc(NC(=O)C2=C(C)OCCS2)c(Cl)cc1C(=O)NCCN1CCN(C)CC1,inactive,
CC1CCN(C(=O)c2ccccc2NC(=O)Cc2ccccc2)CC1,inactive,
C[C@H](NC(=O)c1nc[nH]c1C(=O)NCC(=O)OC(C)(C)C)C(=O)OCc1ccccc1,11.2 µM (active),
Cc1cccc(/C=N/NC(=O)CNc2cccc3ccccc23)n1,14.1 µM (active),
CC(CCc1ccccc1)NC(=O)c1cnc(Cl)c(Cl)c1 (stereo not drawn),inactive,
O=C(Nc1ccc(S(=O)(=O)N2CCOCC2)cc1)c1ccc2ncsc2c1,inactive,
O=C(Cc1ccc(Cl)c(Cl)c1)Nc1ccc(SC(F)F)cc1,inactive,
O=c1cc(-c2ccc(O)c(O)c2)oc2cccc(O)c12,14.1 µM (active),
O=C(CCN1c2ccccc2Sc2ccccc21)Nc1ccccc1,inactive,
COc1ccc(/C=N/NC(=O)Nc2ccc3nsnc3c2)c(OC)c1,inactive,
O=C(NCCCn1ccnc1)/C(=C\c1ccccc1F)NC(=O)c1ccccc1,inactive,
NC(=O)N/N=C\c1cccs1,inactive,

SMILES,Potency,"activity change, negative = inhibition"
Cc1ccc(NC(=O)c2cc(-c3ccc(C)o3)nc3ccccc23)nc1,,-10.5% [at 0.365 µM]
COc1cc(OC)c(NS(=O)(=O)c2cn(C)cn2)cc1Cl,inactive,
COc1ccc(CCNC(=O)C2CCCN2C(=O)Nc2ccccc2)cc1OC (stereo not drawn),inactive,
CCOc1ccc(-c2nc(N)ncc2-c2ccccc2OC)c(O)c1,inactive,
CC(C)C[C@H](NC(=O)C1CCC(CNC(=O)[C@@H]2CCCN2C(=O)OC(C)(C)C)CC1)C(=O)O (stereo partly drawn),inactive,
O=C(c1cc2ccccc2o1)N1CCN(c2cccc(C(F)(F)F)c2)CC1,inactive,
COc1ccc(CN(C)C(=O)c2cc(-c3ccc(C)cc3C)nc3ccccc23)c(OC)c1OC,inactive,
COc1ccc(CNC(=O)C2CCN(C(=O)c3ccccc3)CC2)cc1,inactive,
CC(C)(C)SCCNC(=O)c1cccc([N+](=O)[O-])c1,inactive,
CC1=CC(C)(C)NC(=S)N1c1ccccc1,3.16 µM (active),
CC(=O)N1CC(=O)N(CC(=O)Nc2ccc(Br)cc2)C1=S,inactive,
COc1ccc(CCNC(=O)c2ccccc2OCc2ccccc2)cc1,inactive,
O=C(NC12CC3CC(CC(C3)C1)C2)N1CCCC(CO)C1 (stereo not drawn),inactive,
Cc1cccc(NC(=S)NCc2ccc3[nH]c4c(c3c2)CCCC4)c1,1.58 µM (active),
COc1cc(/C=N/NC(=O)c2ccc(N3CCCC3=O)cc2)ccc1O,inactive,
CCC(C)Sc1nc2c(cnn2-c2ccc(F)cc2)c(=O)[nH]1 (stereo not drawn),inactive,
O=C(NCc1ccccc1)C(c1cccnc1)N(C(=O)c1csnn1)c1ccc(F)cc1 (stereo not drawn),inactive,
COc1ccc(C(=O)N/N=C(\C)CC(=O)Nc2ccc(Cl)cn2)cc1,5.01 µM (active),
CC(=N\NC(=O)c1cc(Br)ccc1O)/C(=N/O)C(=O)Nc1ccccc1,7.94 µM (active),
CC(C)(C)n1nnnc1C(c1ccccc1F)N1CCN(C(=O)c2ccco2)CC1 (stereo not drawn),inactive,
